Data on eleven compounds can be found in PubChem BioAssay (NCI).

Compounds without any hit were thinned out: in the full panel of roughly 83,000, 20% have a hit.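 In brief: 96-well plates, 48 h treatment, single concentration, percent growth endpoint.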 Unmarked numbers belong to inactive results. The source made the active and inactive calls. How the source made its calls: active means growth percent below 10; inactive means the rest.

This assay relates to MDA-MB-468 breast. In words: NCI-60 one-dose screen, 48 h (100 = growth as untreated, 0 = no growth, -100 = all killed). As to conditions: 10 µM unless noted.
For `O=C(/C=C/c1ccco1)Nc1ncc(Cc2ccc(F)cc2)s1`, the growth was 21.5%. In the case of `N=C(N)c1ccc(-c2ccc(-c3cc(Cl)cc(Cl)c3)o2)o1` it was -69.1% (active).

`Cc1ccc2nc(SCC(=O)Nc3ccc(-c4nc5ccccc5s4)c(Cl)c3)[nH]c2c1`: the growth was 101%. Consider `CCO/C=N/C1=C(C#N)C(c2ccc(OC)cc2)c2sc3c(CC)cccc3c2O1` (stereo unspecified), for which the growth is -21.1% (active).

Take `Oc1cc(/C=C/c2nc(N3CCOCC3)c3cc(Cl)c(Cl)cc3n2)cc(O)c1O`: the growth is 85%.

On to `CCN(CC)c1ccc(/C=N/NC(=O)c2ccc(S(N)(=O)=O)cc2)c(O)c1`, for which the growth was -0.911% (active).

Consider `COc1cc(OC)c(C(=O)C(CN(C)C)CN(C)C)cc1OC`, for which the growth was -73.3% (active).

With `CCCCCCCCOc1ccc(/C=N/Nc2cc(C)nc3ccc(Cl)cc23)cc1`, the growth is -49.9% (active).

Regarding `N#CSCC1CC(O)(c2ccccc2)CC(c2ccc(F)cc2)O1` (stereo unspecified), the growth is 5.99% (active).

Regarding `Cc1cc(=O)[nH]c(NN=C2CCCC2)n1`, the growth is 116%. Regarding `O=C1C(N2CCOCC2)=Cc2cccc3cccc1c23`, the growth is 72%.
